Measured values reported in PubChem BioAssay AID686979 (National Center for Advancing Translational Sciences (NCATS), 2013).
Values joined by “and” are separate entries in the source; they are usually repeats but may differ in a detail not shown here. Identical values can stand only once. Hit rate of the full screen: of about 420,000 compounds, about 50,000 (12%) were called active. Inconclusive results (about 26%) are left out. The entries come from a sample that favours actives as a whole. Values without a mark were called inactive. Calls follow the shape of the dose curve; as a rule, active = well fitted inhibition curve with a large enough effect; inconclusive = small, poorly fitted or top-dose-only effect; inactive = flat fitted curve, though single readings scatter.

Assay: qHTS for Inhibitors of human tyrosyl-DNA phosphodiesterase 1 (TDP1): qHTS in cells in presence of CPT; also: nearly all actives have a fitted effect of over 55% in size
Conditions: chicken DT40 Tdp1-/-;hTDP1 cells + 20 nM CPT, ATP luminescence, 48 h; series mostly up to 46.2 µM; activity change, negative = growth inhibition: at the top concentration
From the text: Human tyrosyl-DNA phosphodiesterase 1 (TDP1) is a novel repair gene, and we propose to use it as a new target for anticancer drug development. TDP1 is not an essential protein, but under treatment with topoisomerase I poison (camptothecin: CPT), TDP1 works as a critical factor for cell survival. To directly identify novel TDP1 inhibitors active in a cellular environment, we have knocked-out the Tdp1 gene in chicken DT40 cells (Tdp1-/-) and generated a complemented counterpart cells that contains a stable transfection of the human TDP1 gene (Tdp1-/-;hTDP1 cells). For the primary screen, Tdp1-/-;hTDP1 cells will be exposed to small molecules in the presence or absence of CPT, and their growth kinetics will be evaluated after 48 hours by measuring ATP activity. […] The hit compounds will then be evaluated in the presence or absence of CPT using Tdp1-/- cells. […] In tertiary assays, biochemical gel-based assays will be used to assess whether the hit compounds specifically target TDP1. To this end, we have screened this cell line against the MLSMR in two primary screens. In one screen we add CPT and in the other we screen in the absence of CPT; this AID represents the screen where CPT was present. NIH Chemical Genomics Center [NCGC] NIH Molecular Libraries Probe Centers Network [MLPCN] MLPCN Grant: MH095538 Assay Submitter (PI): Yves Pommier, NCI
DT40-hTDP1 cells with 20 nM Camptothecin (add 20 microL of 1 mM CPT stock in 1 L of cell culture medium) were dispensed at 400 cells/5microL/well in tissue culture treated 1536-well white wall/solid bottom assay plates (Greiner Bio-One North America, NC, U.S.A.) using a Multidrop Combi 8 channel dispenser (Thermo Fisher, Waltham, MA, USA). 23 nL compounds and controls were transferred using the pin tool (Kalypsys, San Diego, CA, USA) to the assay plates. The assay plates were then incubated at 37 masculineC for a minimum 48 hr. Three microL of Cell Titer Glo solution was added to the plates and incubated at RT in dark for 30 min. Luminescence was read using ViewLux (Perkin Elmer) with 1 sec exposure slow speed, high gain and 2x binning.
% is scaled to controls: 0 for no effect and ±100 for the full control effect; potency is read from the fitted curve at half-maximal effect.

Compound | Potency | activity change, negative = growth inhibition
O=c1c2ccccc2[nH]c(=S)n1-c1cccc(Cl)c1 |  | 0.546%
CC[C@H]1CN2CCc3cc(OC)c(OC)cc3[C@@H]2C[C@@H]1C[C@H]1NCCc2cc(OC)c(OC)cc21 | 188 nM (active) and 146 nM (active) | 
COC(=O)C[C@H]1CC[C@H]2NC[C@@H](O)COC[C@@H]2O1 |  | 0.913%
COc1ccc2cc1Oc1ccc(cc1)C[C@H]1c3cc(c(OC)cc3CCN1C)Oc1c(O)c(OC)cc3c1[C@H](C2)N(C)CC3 | 8.2 µM (active) | 
COc1cc(OC)cc(C2(C#N)CCN(C)CC2)c1 |  | -17.9%
CN(C)C(=O)Oc1ccc2c(c1)O/C(=C\c1ccccc1)C2=O |  | -6.72%
CCC(=O)CC(c1ccc([N+](=O)[O-])cc1)c1c(O)c2ccccc2oc1=O (stereo not drawn) |  | -9.51%
O=c1oc2ccccc2c(O)c1C(c1ccccc1O)c1c(O)c2ccccc2oc1=O |  | 8.57% [at 9.04 µM]
CC(C)c1ccc(-n2c(O)c(/C=N/N3CCOCC3)c(=O)[nH]c2=S)cc1 |  | 2.61%
CC1C2Cn3c(nc4ccccc43)C1N(C)O2 (stereo not drawn) |  | -1.39%
CCOP(=O)(OCC)C(Cc1ccccc1)N=C(c1ccccc1)c1ccccc1 (stereo not drawn) | 16.4 µM (active) | 
O=C1NCN(c2ccccc2)C12CCN(C(c1cccs1)c1nnnn1C1CCCCC1)CC2 (stereo not drawn) | 16.4 µM (active) | 
CCCCC(=O)N/N=C/c1c(O)n(-c2ccccc2)c(=O)[nH]c1=O |  | 15.6%
CC(=O)OC1C2(CC3N4C(=O)C5(CO)SSC4(CC31O)C(=O)N5C)OC(C)C(C)(C)C2=O (stereo not drawn) | 0.146 µM (active) | 
O=C1NC(=O)C(Cc2ccccc2)C(=O)N1 |  | -5.53%
c1ccc(CC2CCCCN2)cc1 (stereo not drawn) |  | 12.3%
CCCCC/C=C\C/C=C\C/C=C\CCCCCCC(=O)NCCO |  | 0.621% [at 4.12 µM]
O=C(O)COc1ccccc1/C=C1\C(=O)NC(=O)N(CCC2=CCCCC2)C1=O |  | 18.2%
CN(C)CCCN=Cc1c(O)n(Cc2ccco2)c(=O)[nH]c1=O |  | -9.19%
CCOC(=O)CC1=C(C(=O)OCC)C2(C(=O)N1)C(C(=O)OC)=C(N)Oc1ccccc12 (stereo not drawn) |  | -3.36%
COc1ccc2[nH]c3c(c2c1)CCN[C@H]3C |  | 5.04%
COC(=O)C1=C(c2ccc(OCc3ccccc3)cc2)C[C@@H]2CC[C@H]1N2C(=O)NCc1cccc(F)c1 | 25.9 µM (active) | 
CN1CCC(OC(=O)c2cccc(F)c2)CC1 |  | -5.62%
Oc1cc2c(cc1CN1CCN(c3ccccc3)CC1)OCO2 |  | 3.27%
O=c1[nH]c(=O)n(CCc2ccc(F)cc2)c(O)c1/C=N/N1CCCCC1 |  | 3.95%

Compound | Potency | activity change, negative = growth inhibition
COc1cc2[nH]c(C)c(CCN3CCN(c4ccccc4)CC3)c2cc1OC | 7.94 µM (active) | 
COc1ccc(CNC(=O)c2cc3c(-c4ccccc4F)nn(C)c3s2)c(OC)c1 | 4.11 µM (active) | 
Cc1cc2n(n1)C(c1cc(C(C)(C)C)c(O)cc1O)Nc1ccccc1-2 (stereo not drawn) | 14.6 µM (active) | 
CC(CCC(=O)O)C1CCC2C3C(O)C[C@@H]4CC(O)CC[C@@]4(C)C3CC[C@@]12C (stereo partly drawn) | inactive | 
C[C@@]1([C@@H](NP(=O)(c2ccccc2)c2ccccc2)c2ccccc2)C[C@H]1CCO | 9.2 µM (active) | 
CN1CCN(C(=O)O[C@@H]2c3nccnc3C(=O)N2c2ccc(Cl)cn2)CC1 |  | 6.19%
Cn1cc(C(=O)OCC(=O)N2CCCC2)c2ccccc21 |  | 1.39%
CC1(C)C(c2ccccc2)=NC(c2cccnc2)=[N+]1[O-] |  | -18.6%
CC(Cc1cccs1)NCc1ccc(Cl)cc1 (stereo not drawn) |  | -21%
c1cc2c(cc1[C@H]1OC[C@H]3[C@@H]1CO[C@@H]3c1ccc3c(c1)OCO3)OCO2 |  | -10.6%
O=C(COC(=O)Cc1ccccc1)Nc1ccc(F)cc1 |  | 38.9%
CCC(=O)OC(Cc1ccccc1)(c1ccccc1)C(C)CN(C)C (stereo not drawn) |  | -3.39%
CN(Cc1cccc2ncccc12)C(=O)c1cnn(-c2nccc(-c3ccccc3F)n2)c1C1CC1 | 5.17 µM (active) | 
O=C(CCCn1c(=O)[nH]c2cc(Cl)ccc2c1=O)N1CCC2(CC1)OCCO2 |  | -18.1%
CN1CCc2cc3c(cc2[C@H]1[C@@H]1OC(=O)c2c1ccc1c2OCO1)OCO3 |  | 1.03%
Cc1ccc(Cn2c(C)c3cnn(CC(=O)N4CCC5(CC4)OCCO5)c(=O)c3c2C)cc1 | 20.6 µM (active) | 
CC1([N+](=O)[O-])COP(=O)(Nc2ccc(F)cc2)OC1 (stereo not drawn) |  | 0.366%
CC(C)n1c(=O)c(C=Nc2ccc(Br)cc2)c(O)n(Cc2ccco2)c1=O |  | -10.9%
COc1cccc(-c2nc3ccc(N4CCN(C)CC4)cc3[nH]2)c1 |  | -18.1%
Cn1c(O)c(C=NCCN2CCNCC2)c(=O)n(C)c1=O |  | -0.667%
COc1cc(C2c3cc4c(cc3C(O)C3COC(=O)C23)OCO4)cc(OC)c1OC (stereo not drawn) | 44.7 nM (active) and 13 nM (active) | 
CCOc1ccc(CN(CCCl)CCCl)cc1C(=O)OC | 4.11 µM (active) | 
COC(=O)[C@@]12C[C@@H](CC(=O)NCc3cccc(C(F)(F)F)c3)C(=O)N(Cc3ccco3)C1=CCC(C)(C)C2 | 20.6 µM (active) | 
CCOC(=O)C1CN(C)CCC1=O (stereo not drawn) |  | -17.2%
CC(C(=O)Nc1ccc(Cl)cc1Cl)N1CC=C(c2ccccc2)CC1 (stereo not drawn) |  | -6.73%

Compound | Potency | activity change, negative = growth inhibition
CNP1(NC)=Nc2nn(-c3ccccc3)c(N)c2C(c2ccccc2)=N1 |  | -13.9%
O=c1[nH]c2ccccc2n1C1CCN(C(c2ccnc3ccccc23)c2nnnn2Cc2ccccc2)CC1 (stereo not drawn) | 20.6 µM (active) | 
COC(=O)C1=C(c2cc3ccccc3o2)C[C@@H]2CC[C@H]1N2C(=O)NC1CCCCC1 | 18.4 µM (active) | 
CCOP(=O)(OCC)C(NC(=O)NC)C(N)=O (stereo not drawn) | inactive | 
CN1CCN(Cc2ccc(OC(F)(F)F)cc2)CC1 |  | 0.372%
CN1[C@@H]2CC[C@H]1CC(OC(=O)c1cc(Cl)cc(Cl)c1)C2 (stereo partly drawn) | 18.8 µM (active) | 
CC(=O)N(C1=NCCCS1)c1ccccc1F |  | -4.78%
CCCCCn1c(=O)c(C(=O)NCc2ccccc2)c(O)c2ccccc21 | 4.61 µM (active) | 
COC1=C[C@]23CCCN2CCc2cc4c(cc2[C@@H]3[C@@H]1O)OCO4 |  | -3.38% [at 9.04 µM]
O=C(O)CCn1cc(C=C2C(=O)NC(=S)NC2=O)c(-c2cccc(Br)c2)n1 |  | 1.42%
COc1ccc(-c2cc(NC=O)c3ncc(-c4cc(OC)c(OC)c(OC)c4)n3c2)c(OC)c1 | 0.58 µM (active) | 
Cc1nc2nc(C)c(CCC(=O)N3CCC4(CC3)OCCO4)c(C)n2n1 |  | -1.59%
Cc1ccc(P(=S)(c2ccc(C)o2)N2CCOCC2)o1 |  | -13.2%
CC1N=C(N)OC1c1ccccc1 (stereo not drawn) | inactive | 
C=C(C)C1(CCCC)C(=O)NC(=S)NC1=O |  | -0.259%
O=C(Nc1ccc(Cl)cc1C(=O)c1ccccc1)c1cc(Cl)cc(Cl)c1 |  | -9.22%
COc1cccc(OC)c1C(=O)NC(=S)N1C[C@H]2C[C@H](C1)c1cccc(=O)n1C2 |  | 29.1%
CN(C)C(=O)NC(O)C(Cl)(Cl)Cl (stereo not drawn) |  | -0.512%
O=C1C2(Cl)C3(Cl)C4(Cl)C(Cl)(Cl)C5(Cl)C3(Cl)C1(Cl)C5(Cl)C24Cl (stereo not drawn) | 18.4 µM (active) | 
NCCc1ccc(S(=O)(=O)F)cc1 |  | -19.2%
CC(=NCC1CCCO1)c1c(O)n(-c2ccccc2)c(=O)[nH]c1=O (stereo not drawn) |  | -10.4%
CCN(CC)C(=O)Oc1ccc(NC(=O)N2CCOCC2)cc1 |  | -13%
CN1CCN(/N=C/c2c[nH]c3ccccc23)CC1 |  | 5.45%
CC(=O)OC1C2CCC3C1(CC(O)[C@@]1(O)[C@@H](CC(O)C1(C)C)[C@]3(C)O)C[C@@]2(C)O (stereo partly drawn) |  | 7.13%
O=C(CN1CCCC1=O)NCCc1ccccc1 |  | 2.72%

Compound | Potency | activity change, negative = growth inhibition
C=CCN1C(=O)NC(=O)/C(=C/c2ccc(OCC(=O)Nc3ccc(C)cc3)cc2)C1=O |  | 1.34%
CC(Cc1ccccc1)NCCC(c1ccccc1)c1ccccc1 (stereo not drawn) | 9.2 µM (active) | 
CC(=CCOc1ccc2ccc(=O)oc2c1)C1=CC(=O)C(C)(C)O1 | 5.8 µM (active) | 
CCC(C)(O)C(=O)OC1C(=O)OC2CC3C(C)=CC(=O)C(O)C3(C)C3C4(O)OCC23C1C(C)C4O (stereo not drawn) | 0.116 µM (active) | 
O=C(NCC(c1cccnc1)N1CCN(c2ccccc2)CC1)Oc1ccccc1 (stereo not drawn) |  | -17.7%
COc1ccc(CCn2c(O)c(C=NCCCn3ccnc3)c(=O)[nH]c2=O)cc1OC | inactive | 
O=c1[nH]c(=S)[nH]c(O)c1/C=C1\C=Nc2ccccc21 | 7.31 µM (active) | 
CC1CCCCN1Cc1cccnc1 (stereo not drawn) |  | -3.72%
O=c1[nH]c(=O)n(-c2ccc(F)cc2)c(O)c1C=NCCN1CCCCC1 |  | 11.7%
CCC1(C)CC(CCNCc2ccc(N(C)C)cc2)(c2ccc(F)cc2)CCO1 (stereo not drawn) | 16.4 µM (active) | 
CC(CC(C#N)(c1ccccc1)c1ccccc1)N1CCCCC1 (stereo not drawn) |  | 14.4%
O=C(COC(=O)c1ccccc1)Nc1ccc(Cl)cc1C(=O)c1ccccc1 |  | -11%
CSc1ccc(C(=O)C2CCCN(Cc3ccn[nH]3)C2)cc1 (stereo not drawn) |  | 1.2%
N#CC(C#N)=Cc1cc(O)c(O)c([N+](=O)[O-])c1 |  | -3.8%
CC(=O)Nc1ccc(C(=O)C(Cc2ccccc2)N(C)C)cc1 (stereo not drawn) |  | -14.9%
CCOC(=O)c1c(C)c(C(=O)N2CCC3(CC2)OCCO3)c(C)n1CC |  | -15.2%
COc1ccccc1C1=NCc2nnc(CSC)n2-c2ccc(Cl)cc21 |  | 10.2%
CCCCCCCCCCCCn1ccc(=N)cc1 | 0.461 µM (active) | 
CC(=O)Nc1cc(-c2cccc(CO)c2)cn2c(-c3cccc(C(F)(F)F)c3)cnc12 | 11.6 µM (active) | 
NC(=O)Nc1cccc(C(F)(F)F)c1 |  | -5.71%
CN1C2C=C(N(C(=O)c3ccc(Cl)cc3)c3ccccc3)CC1CC2 (stereo not drawn) |  | -11.7%
N#Cc1c(Cl)c(Cl)c(Cl)c(C#N)c1Cl | 178 nM (active) and 651 nM (active) | 
O=C(Nc1cccc2ccccc12)N1CCC2(CC1)OCCO2 |  | 1.32%
